The list is not random: actives were taken first. Their share in the collection is about 1.7%.
PriA SSB inh = blocks PriA binding to SSB C-terminal tail. AID 1272365. 430,000 compounds, 0.6% hits. AlphaScreen SSBct-PriA binding, biotinylated peptide. inhibition, % at 33 µM; in the data active = inhibition mostly above about 37%, no sharp cut-off; inactive = mostly below about 20%;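 also: plate controls were negative control peptide for no effect and reference peptide for full effect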
PrPC surface inh = reduces human prion protein on the cell surface; cell surface PrPC, TR-FRET read-out; 370,000 compounds, 0.43% hits; P04156; AID 720596; inhibition, % at 13.8 µM; in the data active = inhibition above about 24%; also: 0% = median of the test wells and 100% = reference compound wells
PrP 5UTR inh = inhibition of PrP 5' UTR reporter expression; cell-based PrP 5' UTR mRNA reporter, plate reader; inhibition, % (no concentration beside the values); AID 488862; 340,000 compounds, 0.35% hits; in the data active = inhibition above about 52%; also: 0 = median of the neutral control wells
BJeLR lethal = BJeLR cell viability loss. BJeLR (HRASV12) viability, CellTiter-Glo ATP luminescence, 48 h. 300,000 compounds, 0.17% hits. inhibition, % (no concentration beside the values); in the data active = inhibition above about 50%; inconclusive = no clear call, values can overlap the other calls
PfHsp40 rescue = rescue of PfHsp40-mediated yeast toxicity; S. cerevisiae expressing PfHsp40, growth rescue, ATP luminescence; 340,000 compounds, 0.68% hits; growth rescue, % at 12.5 µM; AID 504582; in the data active = growth rescue above about 28%, passing the limit was not always enough; inconclusive = no clear call, values can overlap the other calls;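 also: yeast W303a lacking pdr1 and pdr3 grown in galactose medium; growth measured after three days at 30 °C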
Yp Topo-I inh = blocks Yersinia pestis topoisomerase I activity; Y. pestis Topo-I cleavage product accumulation, plate reader; activity, % at 10 µM; 360,000 compounds, 0.064% hits; AID 504884; in the data active = activity above about 50%, passing the limit was not always enough; inconclusive = no clear call, values can overlap the other calls
PrP 5UTR single = prion 5' UTR mRNA inhibition, cherry-pick retest; shares compounds with PrP 5UTR inh; cell-based prion protein 5' UTR reporter, plate reader; inhibition, % at 2.5 µM; 1,100 compounds, 48% hits; AID 504592; in the data active = inhibition above about 54%; inconclusive = no clear call, values can overlap the other calls
* marks the source's active call; other numbers are inactive results.

How did COc1ccc(C(=O)c2cc([N+](=O)[O-])ccc2N2CCOCC2)cc1 do in these assays?
PriA SSB inh: -3.9; PrPC surface inh: -11.4; PrP 5UTR inh: 82.9*; BJeLR lethal: 58.9*; PfHsp40 rescue: -0.4; Yp Topo-I inh: -5.6; PrP 5UTR single: 79.8*

What do the screens show for `COC(=O)C1=C(C(=O)OC)SC2(S1)C(C(=O)OC)=C(C(=O)OC)Sc1c2ssc1=O`?
PriA SSB inh: 95.7*; PrPC surface inh: -24.4; PrP 5UTR inh: 74.8*; PfHsp40 rescue: 18.7; Yp Topo-I inh: -6.1; PrP 5UTR single: 71.6*

What do the screens show for `COc1ccc(CCNc2nc(-c3ccncc3)cs2)cc1OC`?
PriA SSB inh: 1.5; PrPC surface inh: -2.9; PrP 5UTR inh: -32.7; BJeLR lethal: -0.3; PfHsp40 rescue: 1.6; Yp Topo-I inh: 10.6

How did CCOc1ccc(-c2cnc3ccccc3n2)cc1 do in these assays?
PriA SSB inh: 1.2; PrPC surface inh: -5.5; PrP 5UTR inh: 60.1*; BJeLR lethal: -0.9; PfHsp40 rescue: -0.3; Yp Topo-I inh: 11.1; PrP 5UTR single: inconclusive

Results for O=C(NN=Cc1sc(N2CCOCC2)nc1-c1ccccc1)c1ccccc1O ?
PriA SSB inh: -9.1

Results for CC(C)CC(N)c1csc(Nc2ccccn2)n1 (stereo not given) ?
PrPC surface inh: 9.9; Yp Topo-I inh: 6.7

What do the screens show for `O=C(CSCc1ccccc1)NCc1cncc(-c2ccsc2)c1`?
PriA SSB inh: -16.0

How did CN(C)c1ccc(N=Nc2cccc(F)c2)cc1 do in these assays?
PriA SSB inh: 31.9; PrPC surface inh: -7.5; PrP 5UTR inh: -138.8; BJeLR lethal: -2.5; PfHsp40 rescue: -0.1; Yp Topo-I inh: -4.7

How did COc1cc2c3c(c1)C(C)=CC(C)(C)N3C(=O)C2=O do in these assays?
PriA SSB inh: 8.6; PrPC surface inh: -18.6; PrP 5UTR inh: 79.5*; BJeLR lethal: 13.5; PfHsp40 rescue: 1.3; Yp Topo-I inh: -8.9; PrP 5UTR single: -2.1

How did CCN(CC)c1ccc(C(NC(=O)C(C)C)c2ccc3cccnc3c2O)cc1 (stereo not given) do in these assays?
PrPC surface inh: 18.0; Yp Topo-I inh: -4.0

Results for O=C(Nc1ccc(-c2nc3ccccc3s2)cc1)C1=COCCO1 ?
PriA SSB inh: -8.0; PrPC surface inh: -5.8; PrP 5UTR inh: 73.1*; BJeLR lethal: 13.3; PfHsp40 rescue: -0.8; Yp Topo-I inh: -8.9; PrP 5UTR single: 65.6*

Results for CCC(Sc1nc2ccccc2s1)C(=O)Nc1nnc(C(C)C)s1 (stereo not given) ?
PriA SSB inh: -7.0

How did CC(C)CCN(C(=S)Nc1cccc(F)c1)C1CCN(C(C)C)CC1 do in these assays?
PriA SSB inh: -7.5; PrPC surface inh: -7.4; PrP 5UTR inh: 79.2*; BJeLR lethal: 16.2; PfHsp40 rescue: 1.0; Yp Topo-I inh: -13.8; PrP 5UTR single: -18.6

What do the screens show for `Cn1c(SCC(=O)N2CCCc3ccccc32)nc2c(-c3ccccc3)c[nH]c2c1=O`?
PriA SSB inh: -14.0

How did C=C1C(=O)OC2CC(C)C3C=CC(=O)C3(C)C(O)C12 (stereo not given) do in these assays?
PriA SSB inh: -9.3; PrP 5UTR inh: 25.9; PfHsp40 rescue: 0.3; Yp Topo-I inh: -7.7

What do the screens show for `O=C1CN(C(=O)c2ccc(F)c(S(=O)(=O)N3CCOCC3)c2)c2ccccc2N1`?
PriA SSB inh: 7.5; PrPC surface inh: 0.6; PrP 5UTR inh: 58.9*; BJeLR lethal: -3.5; PfHsp40 rescue: 0.7; Yp Topo-I inh: -1.4; PrP 5UTR single: 35.7

Results for Cc1ccc(NC(=O)CN(C)C(=O)C2COc3ccccc3O2)cc1 (stereo not given) ?
PriA SSB inh: -10.2; PrPC surface inh: -1.4; PrP 5UTR inh: 75.3*; BJeLR lethal: -5.8; PfHsp40 rescue: -0.1; Yp Topo-I inh: -3.3; PrP 5UTR single: -8.7

What do the screens show for `CC(C)(C)n1nnnc1C(c1cccs1)N1CCCC2(CCCCC2)C1` (stereo not given)?
PriA SSB inh: 5.1; PrPC surface inh: 1.9; PrP 5UTR inh: -18.3; BJeLR lethal: -4.7; PfHsp40 rescue: 0.9; Yp Topo-I inh: -0.1

How did COc1ccc(Oc2nccc(-c3ccc(F)cc3)c2C#N)cc1 do in these assays?
PriA SSB inh: -9.4; PrPC surface inh: 2.6; PrP 5UTR inh: 76.4*; BJeLR lethal: -7.7; PfHsp40 rescue: 0.6; Yp Topo-I inh: 4.8; PrP 5UTR single: -47.2

Results for CCN(CC)CCOC(=O)/C=C/c1ccccc1 ?
PriA SSB inh: -9.6; PrPC surface inh: -1.8; PrP 5UTR inh: -17.3; BJeLR lethal: -2.1; PfHsp40 rescue: -0.1; Yp Topo-I inh: -2.9

Results for CCOc1cc(-c2cccc(OC)c2)nc2ccc(C(=O)N3CCN(c4ccc(OC)cc4)CC3)cc12 ?
PriA SSB inh: 28.0

How did CN1C(CCl)Nc2cc(Cl)c(S(N)(=O)=O)cc2S1(=O)=O (stereo not given) do in these assays?
PriA SSB inh: -9.6; PrPC surface inh: 3.2; PrP 5UTR inh: 76.7*; PfHsp40 rescue: -0.9; Yp Topo-I inh: 1.6; PrP 5UTR single: -14.9

What do the screens show for `Cn1c(=O)oc2ccc(S(=O)(=O)N3CCC[C@H](Cc4nc(C5CC5)no4)C3)cc21`?
PriA SSB inh: -5.0

How did CCC1=Nc2cc(C(=O)NCc3ccco3)ccc2Sc2ccc(C)cc21 do in these assays?
PriA SSB inh: 5.1; PrPC surface inh: 3.3; PrP 5UTR inh: 69.2*; BJeLR lethal: 61.7*; PfHsp40 rescue: 1.7; Yp Topo-I inh: 33.8; PrP 5UTR single: 85.7*

Results for Cc1cc(C)c(S(=O)(=O)Nc2ccc3c4c(cccc24)CC3)c(C)c1 ?
PriA SSB inh: -5.6; PrPC surface inh: 16.1; PrP 5UTR inh: 75.5*; BJeLR lethal: 42.7; PfHsp40 rescue: 1.8; Yp Topo-I inh: -7.0; PrP 5UTR single: 89.1*

How did O=C(CCc1ccccc1Br)N(Cc1ccoc1)Cc1cccs1 do in these assays?
PriA SSB inh: -5.0

How did COc1cc(-c2nc3n(n2)[C@@H](c2cccnc2)C(C(N)=O)=C(C)N3)cc(OC)c1OC do in these assays?
PriA SSB inh: -13.0

How did C=CCCC1(CC(C)C)C(=O)NC(=S)NC1=O do in these assays?
PriA SSB inh: 0.1; PrPC surface inh: -6.3; PrP 5UTR inh: 90.8*; PfHsp40 rescue: -1.1; Yp Topo-I inh: 0.3; PrP 5UTR single: -3.3

How did COc1cccc(C(=O)Oc2cc3c4c(c2)C(C)=CC(C)(C)N4C(=O)C3=O)c1 do in these assays?
PriA SSB inh: -6.3; PrPC surface inh: -24.8; PrP 5UTR inh: -18.0; BJeLR lethal: 14.9; PfHsp40 rescue: 3.6; Yp Topo-I inh: 11.6

How did CC(=O)Nc1ccc(Nc2cc(C)nc3c(-c4ccccc4)cnn23)cc1 do in these assays?
PriA SSB inh: -42.8; PrPC surface inh: 15.8; PrP 5UTR inh: 59.6*; PfHsp40 rescue: inconclusive; Yp Topo-I inh: -1.9; PrP 5UTR single: -4.3
